# Screens from PubChem.
# IDE exosite FP – insulin-degrading enzyme (human) exo-site inhibition; P14735; purified IDE, FL-6b probe fluorescence polarization; hits give low values; z-score at 20 µM; 17,000 compounds, 6.3% hits;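 active = z-score of -3 or lower, meaning strong loss of probe binding signal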;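 also: His-tagged human IDE residues 42-1019 made in E. coli with 30 nM FL-6b probe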
# Target sequence (P14735 42-1019 limits assumed): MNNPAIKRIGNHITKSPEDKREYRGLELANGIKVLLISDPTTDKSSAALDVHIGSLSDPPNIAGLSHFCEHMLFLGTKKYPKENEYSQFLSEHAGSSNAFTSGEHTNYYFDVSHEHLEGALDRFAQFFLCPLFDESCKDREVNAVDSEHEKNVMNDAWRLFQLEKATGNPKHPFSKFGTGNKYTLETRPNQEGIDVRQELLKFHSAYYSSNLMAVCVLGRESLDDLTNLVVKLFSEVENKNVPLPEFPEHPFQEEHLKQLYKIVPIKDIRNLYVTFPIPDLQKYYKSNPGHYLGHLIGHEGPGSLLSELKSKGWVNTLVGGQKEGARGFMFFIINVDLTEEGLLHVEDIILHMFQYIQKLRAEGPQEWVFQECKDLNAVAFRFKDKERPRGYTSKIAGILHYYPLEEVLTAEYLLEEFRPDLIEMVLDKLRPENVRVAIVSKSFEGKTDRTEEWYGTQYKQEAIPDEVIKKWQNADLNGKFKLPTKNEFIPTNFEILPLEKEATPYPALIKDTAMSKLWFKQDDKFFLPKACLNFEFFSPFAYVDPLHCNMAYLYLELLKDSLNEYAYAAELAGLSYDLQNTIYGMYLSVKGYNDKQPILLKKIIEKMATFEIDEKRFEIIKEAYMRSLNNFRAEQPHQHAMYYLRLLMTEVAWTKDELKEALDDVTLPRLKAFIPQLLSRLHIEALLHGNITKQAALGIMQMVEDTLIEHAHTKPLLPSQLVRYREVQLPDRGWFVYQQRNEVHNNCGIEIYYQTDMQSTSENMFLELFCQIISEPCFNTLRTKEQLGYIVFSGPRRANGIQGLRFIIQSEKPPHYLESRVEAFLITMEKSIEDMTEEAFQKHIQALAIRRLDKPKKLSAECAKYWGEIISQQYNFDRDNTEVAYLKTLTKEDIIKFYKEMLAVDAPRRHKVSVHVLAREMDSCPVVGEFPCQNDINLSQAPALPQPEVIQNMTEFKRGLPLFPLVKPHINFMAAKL
# An asterisk follows results filed as active. The full list was thinned out, with hits kept by preference.
SMILES,IDE exosite FP
Cc1ccccc1-c1ccc([C@H]2[C@H](CO)N3C(=O)CN(C(=O)Cc4ccccn4)C[C@@H]23)cc1,-14*
O=C1CCC(=O)N[C@@H](c2ccc(F)cc2)C/C=C\C[C@H](c2ccc(F)cc2)N1,-0.84
N#Cc1cccc(-c2ccc([C@H]3[C@@H](CO)N4CCCCN(C(=O)Nc5ccc(F)cc5)C[C@@H]34)cc2)c1,2.3
CN1CCCCN2[C@H](CO)[C@@H](c3ccc(C#Cc4ccccc4F)cc3)[C@@H]2C1,-8.6*
Cc1ccccc1-c1ccc([C@H]2[C@H]3CN(C(=O)NC4CCCC4)CCCCN3[C@H]2CO)cc1,-5.7*
CCC(=O)N1CC2(CCN(C(=O)Nc3ccccc3F)CC2)c2c([nH]c3cc(OC)ccc23)[C@@H]1CO,-0.62
CS(=O)(=O)N1CC(=O)N2[C@H](CO)[C@H](c3ccc(C#CCc4ccccc4)cc3)[C@@H]2C1,0.97
O=C(c1ccncc1)N1CC(=O)N2[C@@H](CO)[C@H](c3ccc(-c4cccnc4)cc3)[C@@H]2C1,1.2
CCCNC(=O)N1[C@H](CO)[C@H](c2ccc(C#CC3CC3)cc2)[C@H]1CNC,0.69
COCC#Cc1ccc([C@H]2[C@@H](CO)N3C(=O)CN(C(=O)C4CC4)C[C@H]23)cc1,2.1
Cn1cnc(S(=O)(=O)N2CCCCN3[C@H](C2)[C@H](c2ccc(-c4ccccc4)cc2)[C@@H]3CO)c1,1.7
Cc1cccc(-c2ccc([C@H]3[C@@H](CO)N4C(=O)CN(C(=O)Cc5ccccn5)C[C@@H]34)cc2)c1,-11*
O=C(C1CCCC1)N1CC(=O)N2[C@H](CO)[C@H](c3ccc(C#CC4CCCC4)cc3)[C@H]2C1,0.86
CC(C)N(C[C@H]1N[C@H](CO)[C@@H]1c1ccccc1)C(=O)CN1CCOCC1,7.2
N#C[C@H]1[C@H](c2ccc(-c3ccccc3)cc2)[C@H](CO)N1C(=O)Cc1ccncc1,1.9
O=C(c1cccc(F)c1)N1CC(=O)N2[C@H](C1)[C@@H](c1ccc(-c3ccccc3F)cc1)[C@@H]2CO,-3.9*
O=C(Nc1cc(F)ccc1F)N[C@@H]1CC[C@H](CCn2cc(C3CCCCC3)nn2)O[C@@H]1CO,0.51
O=C(C1CCOCC1)N1CC(=O)N2[C@H](C1)[C@@H](c1ccc(/C=C/c3ccccc3)cc1)[C@@H]2CO,-7.6*
Cc1cccc(-c2ccc([C@H]3[C@H]4CN(C(=O)c5cccnc5)CC(=O)N4[C@H]3CO)cc2)c1,-2.8
C[C@H](NC(=O)C[C@H]1C=C[C@@H](NC(=O)c2cccnc2)[C@H](CO)O1)c1ccccc1,-0.65
O=C(NC[C@@H]1[C@@H](c2ccccc2)[C@@H](CO)N1Cc1ccccc1)c1ccccn1,2.7
COc1ccccc1CNC(=O)C[C@@H]1C=C[C@@H](NC(=O)CC2CC2)[C@@H](CO)O1,-0.39
COc1cccc(C#Cc2ccc([C@@H]3[C@@H](CO)N4C(=O)CN(C(=O)c5ccccc5)C[C@@H]34)cc2)c1,-2.8
Cc1cccc(-c2ccc(C3[C@@H]4CNC[C@H]3N4)cc2)c1 (stereo partly specified),0.37
O=C(CN1CCOCC1)N1CC(=O)N2[C@H](CO)[C@@H](c3ccc(/C=C/c4ccccc4)cc3)[C@H]2C1,-6*
SMILES,IDE exosite FP
CCCC(=O)Nc1ccc2c(c1)C(=O)N(C)[C@H]1CC[C@H](CC(=O)N3CCCCC3)O[C@H]1CO2,-0.59
CNC[C@@H]1OCCCC[C@@H](C)Oc2ccc(N)cc2C(=O)N([C@@H](C)CO)C[C@H]1C,0.2
COc1ccc2c3c([nH]c2c1)[C@H](CO)N(C(=O)Nc1ccc(F)cc1)CC31CN(C(=O)c2ccccn2)C1,0.23
COCC(=O)N1[C@H](C#N)[C@H](c2ccccc2-c2ccc(C)cc2)[C@H]1CO,-0.14
COc1cccc(-c2ccc(C3[C@H]4CNC[C@@H]3N4C(=O)Nc3ccccc3Cl)cc2)c1 (stereo partly specified),-1.8
C/C=C/c1ccc(C2[C@@H]3CN(C(=O)Cc4ccccc4)C[C@H]2N3)cc1 (stereo partly specified),2.2
O=C(c1ccccc1)N1CC(=O)N2[C@H](C1)[C@H](c1ccc(/C=C/c3ccccc3)cc1)[C@@H]2CO,-2.2
C[C@@H]1CN([C@H](C)CO)C(=O)c2cc(NS(=O)(=O)c3cn(C)cn3)ccc2O[C@@H]1CN(C)S(=O)(=O)c1ccc(F)cc1,0.72
O=C(Nc1ccc(F)cc1)N1CCCCN2[C@H](CO)[C@@H](c3ccc(C#Cc4ccccc4)cc3)[C@@H]2C1,3.6
Cc1ccccc1-c1ccc([C@@H]2[C@H](CO)N3CCCCN(C(=O)Nc4cccc(F)c4)C[C@@H]23)cc1,0.19
COc1ccc(C#Cc2ccc([C@H]3[C@H](CO)N4C(=O)CN(C(C)=O)C[C@@H]34)cc2)cc1,2.3
Cc1ccc(-c2ccc([C@H]3[C@H](CO)N4C(=O)CN(C(=O)Cc5ccccn5)C[C@@H]34)cc2)cc1,0.21
CN(C)C(=O)C[C@H]1CC[C@@H]2[C@@H](COc3ccc(NC(=O)C4CCCCC4)cc3C(=O)N2C)O1,-0.86
Cc1cccc(-c2ccc([C@@H]3[C@H]4CN(C(=O)NC5CCCCC5)CC(=O)N4[C@H]3CO)cc2)c1,-16*
N#C[C@H]1[C@H](c2ccc(-c3ccccc3)cc2)[C@H](CO)N1C(=O)Cc1ccccc1,2.2
N#C[C@H]1[C@H](c2ccc(-c3ccccc3F)cc2)[C@H](CO)N1C(=O)C1CC1,-2.4
COCC(=O)N1CCCCN2[C@H](CO)[C@H](c3ccc(-c4cccc(C)c4)cc3)[C@H]2C1,-4.7*
OC[C@H]1[C@H](c2ccc(Br)cc2)[C@@H]2CN(Cc3cncnc3)CCCCN12,2.8
CC(C)C#Cc1ccc([C@H]2[C@H](CO)N3C(=O)CN(C(=O)c4ccccn4)C[C@@H]23)cc1,1.4
CC(=O)N1CCCCN2[C@H](C1)[C@H](c1ccc(-c3cccc(C)c3)cc1)[C@@H]2CO,-5.3*
CO[C@@H]1CN(C)C(=O)c2ccc(NC(=O)NC3CCCCC3)cc2OC[C@@H](C)NC[C@H]1C,-0.075
CC(C)NC(=O)N1CCCCN2[C@@H](CO)[C@H](c3ccc(Br)cc3)[C@@H]2C1,2.7
COc1cccc(-c2ccc([C@@H]3[C@@H](CO)N4CCCCN(Cc5cncnc5)C[C@H]34)cc2)c1,0.32
Cc1cccc(-c2ccc([C@@H]3[C@H]4CN(C(=O)c5cnccn5)CC(=O)N4[C@H]3CO)cc2)c1,-16*
COCCNC(=O)C[C@@H]1CC[C@H]2[C@@H](COC[C@H](O)CN2Cc2ccc(Cl)c(Cl)c2)O1,1.4
SMILES,IDE exosite FP
COCC(=O)N1CC(=O)N2[C@H](CO)[C@@H](c3ccc(Br)cc3)[C@H]2C1,2
Fc1ccccc1-c1ccc(C2[C@@H]3CN(Cc4ccccc4)C[C@H]2N3)cc1 (stereo partly specified),2.3
C[C@@H]1CCCCO[C@H](CN(C)C(=O)C2CCCCC2)[C@H](C)CN([C@H](C)CO)C(=O)c2cc(NS(=O)(=O)c3ccccc3)ccc2O1,1.7
COc1ccccc1C#Cc1ccc([C@@H]2[C@@H](CO)N(C(=O)C3CCCCC3)[C@H]2C#N)cc1,-1.7
Cc1cccc(S(=O)(=O)N2CCCCN3[C@@H](CO)[C@@H](c4ccc(-c5cccnc5)cc4)[C@@H]3C2)c1,-3.3*
O=C(Cc1ccccn1)N1CC(=O)N2[C@@H](CO)[C@@H](c3ccc(C#CC4CC4)cc3)[C@@H]2C1,0.96
CN(C)C(=O)C[C@H]1C[C@@H]2c3cc(NC(=O)Nc4ccc(F)cc4)ccc3O[C@@H]2[C@@H](CO)O1,-0.6
CCCNC(=O)N1CC(=O)N2[C@H](CO)[C@@H](c3ccc(C#Cc4cccc(OC)c4)cc3)[C@@H]2C1,-3
COc1ccc(-c2ccc([C@@H]3[C@@H](CO)N(C(=O)c4cccnc4)[C@H]3C#N)cc2)cc1,4.5
